Laboratory results reported in PubChem BioAssay (Tox21).
Records with an inconclusive call do not appear. The source made the active and inactive calls. Calls follow the shape of the dose curve; as a rule, active = well fitted cell-killing curve with a large enough effect in the repeat runs; inconclusive = weak or mixed curves, or effect the other way; inactive = flat fitted curve, though single readings scatter.
% is scaled to controls: 0 for no effect and ±100 for the full control effect; potency is read from the fitted curve at half-maximal effect.

Assay: qHTS assay to identify small molecule agonists of the androgen receptor (AR) signaling pathway in the presence of an antagonist - cell viability counter screen (AID 1259379); also: nearly all actives have a fitted effect of over 25% in size
Details: MDA-kb2 viability, CellTiter-Fluor, 16 h; series mostly up to 92.4 µM; activity change, negative = cytotoxicity: at the top concentration
From the text: National Center for Advancing Translational Sciences [NCATS]
NIH Chemical Genomics Center [NCGC]
U.S. Environmental Protection Agency [EPA]
National Institutes of Environmental Health Sciences [NIEHS]
National Toxicology Program [NTP]
U.S. Food and Drug Administration [FDA]
Androgen receptor (AR) is an important member of nuclear receptor family. Its signaling plays a critical role in AR-dependent prostate cancer and other androgen related diseases. Considerable attention has been given in the past decades to develop methods to study and screen for the environmental chemicals that have the potential to interfere with metabolic homeostasis, reproduction, developmental and behavioral functions. Therefore AR binding assay for screening against androgen agonists and antagonists can be used to identify potential endocrine disruptors.
MDA-kb2 cells (from ATCC, deposited by Wilson et al.) are human breast carcinoma cells that were stably transfected with a luciferase reporter gene under control of the MMTV promoter that contains response elements for both androgen receptor (AR) and glucocorticoid receptor (GR). This particular screening for measuring luciferase reporter gene activity using MDA-kb2 cells against Tox21 10K library compounds is a confirmation study on agonist mode screening in the presence of AR-antagonist compound (Nilutamide) at 3.0uM final concentration. The cytotoxicity of the compounds was tested in parallel by measuring the cell viability using CellTiter-Fluor assay system (Promega, Madison, WI) in the same wells.
Tox21 Assay Protocol Summary:
MDA-kb2 cells (cells cultured without CO2) were dispensed at 3,000 cells/well in 4uL of culture medium into white wall/solid-bottom 1536-well plates (Corning Life Sciences, Corning, NY) using a Multidrop Combi (Thermo Fisher Scientific Inc., Waltham, MA) dispenser. The assay plates were incubated at 37C and 0% CO2 for 5hr. One uL of 3.0uM (final concentration) Nilutamide or assay buffer was added using two separate tips of Flying Reagent Dispenser (FRD, Aurora Discovery, San Diego, CA). Then 23nL of compounds dissolved in DMSO at 15 concentrations and positive controls were transferred to the assay plates using a Pintool station (Wako, San Diego, CA). The assay plates were incubated at 37C and 0% CO2 for 16 hr. After 15hr incubation at 37C, 1uL/well CellTiter-Fluor reagent (Promega Corporation) was added to each well of the assay plates using FRD. After 1hr incubation at 37C and 0% CO2, the fluorescence signal was measured using a ViewLux plate reader (PerkinElmer, Shelton, CT).
With `O=S(=O)(c1ccccc1)c1ccc(Cl)cc1` the “activity change, negative = cytotoxicity” value was -2.93% (inactive).
With `Cc1ccccc1N1C(=O)c2cc(S(N)(=O)=O)c(Cl)cc2NC1C` (stereo not given) the “activity change, negative = cytotoxicity” value was 2.32% [at 42.5 µM] (inactive).
For `CO[Si](C)(OC)OC`, the “activity change, negative = cytotoxicity” value was 4.45% (inactive).
In the case of `C/C(=N/NC(=O)c1ccncc1)C(=O)O`, the “activity change, negative = cytotoxicity” value is reported as 0.69% [at 42.5 µM] (inactive).
In the case of `CCC(C(=O)OCCOCCN(CC)CC)c1ccccc1` (stereo not given), the “activity change, negative = cytotoxicity” value is reported as -0.151% [at 42.5 µM] (inactive).
For `CC1=C(C=O)C(C)(C)CCC1`, the “activity change, negative = cytotoxicity” value was 0.966% (inactive).
In the case of `OC/C(Br)=C(\Br)CO`, the “activity change, negative = cytotoxicity” value is reported as 1.84% (inactive).
In the case of `Cn1c(=O)c2c(ncn2CC(=O)O)n(C)c1=O`, the “activity change, negative = cytotoxicity” value is reported as 0.521% [at 42.5 µM] (inactive).
With `O=C(/C=C/c1ccccc1)OCCCc1ccccc1` the “activity change, negative = cytotoxicity” value was 4.48% (inactive).
For `CC(C)CCCCCCOC(=O)CCCCC(=O)OCCCCCCC(C)C`, the “activity change, negative = cytotoxicity” value was 0.549% (inactive).
For `CCCCCCCCSCCO`, the “activity change, negative = cytotoxicity” value was 2.19% (inactive).
With `C=C(C)C(=O)OCCOC(=O)CC(C)=O` the “activity change, negative = cytotoxicity” value was -0.566% (inactive).
For `CCc1c2c(nc3ccc(OC(=O)N4CCC(N5CCCCC5)CC4)cc13)-c1cc3c(c(=O)n1C2)COC(=O)[C@]3(O)CC`, the “activity change, negative = cytotoxicity” value was -10.9% [at 42.5 µM] (inactive).
For `CCN(CC)CCNC(=O)c1ccc(NC(C)=O)cc1`, the “activity change, negative = cytotoxicity” value was 4.47% [at 42.5 µM] (inactive).
For `CCCOCCOCCO`, the “activity change, negative = cytotoxicity” value was 1.81% (inactive).
With `CCCCCCCCCCOS(=O)(=O)O` the “activity change, negative = cytotoxicity” value was -3.17% (inactive).
In the case of `O=C(Nc1ccccc1)Nc1ccccc1`, the “activity change, negative = cytotoxicity” value is reported as -5.89% (inactive).
With `CCCCC(=O)O[C@]1(C(=O)CO)[C@@H](C)C[C@H]2[C@@H]3CCC4=CC(=O)C=C[C@]4(C)[C@@]3(F)[C@@H](O)C[C@@]21C` the “activity change, negative = cytotoxicity” value was -0.429% (inactive).
With `C[C@]12CCC(=O)C=C1C=C[C@@H]1[C@@H]2CC[C@@]2(C)[C@H]1CC[C@@]21CCC(=O)O1` the “activity change, negative = cytotoxicity” value was -12.2% [at 42.5 µM] (inactive).
For `CCCc1c(OCCCOc2ccc(OCC(=O)O)cc2)ccc(C(C)=O)c1O`, the “activity change, negative = cytotoxicity” value was 1.07% (inactive).
In the case of `CCCOC(=O)c1ccc(N)cc1`, the “activity change, negative = cytotoxicity” value is reported as 0.286% [at 42.5 µM] (inactive).
With `C1COCO1` the “activity change, negative = cytotoxicity” value was -0.082% (inactive).
With `Cc1ccc(/C=N/n2c(-c3ccccc3)csc2=S)cc1` the “activity change, negative = cytotoxicity” value was -7.61% [at 42.5 µM] (inactive).
For `CC(=O)[C@H]1CC[C@H]2[C@@H]3C[C@H](C)C4=CC(=O)CC[C@]4(C)[C@H]3[C@@H](O)C[C@]12C`, the “activity change, negative = cytotoxicity” value was 4.16% [at 42.5 µM] (inactive).
For `CCCCCCCCCCCCCCCCBr`, the activity change, negative = cytotoxicity was 1.54% [at 19 µM] (inactive).
With `Cc1cc(C(=C2C=CC(=Nc3ccc(S(=O)(=O)O)cc3S(=O)(=O)O)C=C2)c2ccc(Nc3ccc(S(=O)(=O)O)cc3)cc2)ccc1N` the “activity change, negative = cytotoxicity” value was -1.35% [at 42.5 µM] (inactive).
With `CC(=O)CC(c1ccc([N+](=O)[O-])cc1)c1c(O)c2ccccc2oc1=O` (stereo not given) the “activity change, negative = cytotoxicity” value was -9.31% [at 42.5 µM] (inactive).
In the case of `CCCCCCCCCCCC[N+](C)(C)CCCS(=O)(=O)[O-]`, the “activity change, negative = cytotoxicity” value is reported as 1.05% (inactive).
For `O=Cc1c(Cl)cccc1Cl`, the “activity change, negative = cytotoxicity” value was -0.555% (inactive).
In the case of `CN1Cc2cc(C(=O)N3CCC(C4CCNCC4)CC3)ccc2N[C@@H](CC(=O)O)C1=O`, the “activity change, negative = cytotoxicity” value is reported as 0.0166% [at 42.5 µM] (inactive).
With `CC(Cl)C(Cl)Cl` (stereo not given) the “activity change, negative = cytotoxicity” value was -0.778% (inactive).
For `CCOC(=O)/C=C/C(=O)O`, the “activity change, negative = cytotoxicity” value was -4.69% (inactive).
For `Cc1occc1C(=O)Nc1ccc(C(=O)N2CCC(F)(F)/C(=C\C(=O)N3CCC(N4CCCCC4)CC3)c3ccccc32)cc1`, the “activity change, negative = cytotoxicity” value was -7.65% [at 42.5 µM] (inactive).
In the case of `CC(N)CN` (stereo not given), the “activity change, negative = cytotoxicity” value is reported as 6.18% (inactive).
With `CN(C)C(=O)Nc1ccc(Oc2ccc(Cl)cc2)cc1` the Potency was 54.5 µM (active).
In the case of `CC(C)(C)C(=O)O`, the “activity change, negative = cytotoxicity” value is reported as 1.12% (inactive).
With `CCOC(=O)C(C)Oc1ccc(Oc2nc3ccc(Cl)cc3o2)cc1` (stereo not given) the “activity change, negative = cytotoxicity” value was 0.458% (inactive).
For `Cc1ccc(Nc2nccc(N(C)c3ccc4c(C)n(C)nc4c3)n2)cc1S(N)(=O)=O`, the “activity change, negative = cytotoxicity” value was -9.17% [at 42.5 µM] (inactive).
With `O=C(CCCN1CCN(c2ccc(F)cc2)CC1)NC1c2ccccc2CSc2ccccc21` (stereo not given) the “activity change, negative = cytotoxicity” value was -1.95% [at 42.5 µM] (inactive).
For `Cc1cnc(C)c(C)n1`, the “activity change, negative = cytotoxicity” value was -0.0668% (inactive).
